Rows were chosen to be rich in hits. Some 2.2% of all compounds tested hit in one or more screens of this group.
Ba/F3 V617F tox – loss of viability in JAK2V617F-driven Ba/F3 cells | Ba/F3 EpoR-JAK2V617F viability, ATP luminescence | inhibition, % at 5.6 µM | 220,000 compounds, 1.1% hits | AID 1446;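 active = inhibition above the campaign mean plus 3 SD over all tested compounds, cut at about 24% in these data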;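 note: cytokine-independent growth of Ba/F3 cells driven by EpoR plus mutant JAK2; 0% = DMSO-treated cells and 100% = JAK inhibitor I control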
BaF3 parental – reduces parental Ba/F3 cell viability, JAK2V617F counter-screen; CellTiter-Glo ATP luminescence; inhibition, % at 5.6 µM; 220,000 compounds, 1.1% hits; AID 1486;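 active = inhibition above a per-campaign cutoff, the mean inhibition of all tested compounds plus 3 SD, cut at about 27% in these data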;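 note: 0% = DMSO wells and 100% = JAK Inhibitor I control wells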
APP 5UTR inh – APP translation inhibition | SH-SY5Y APP 5'UTR-luciferase reporter, luminescence | inhibition, % at 2 µM | 190,000 compounds, 0.82% hits | AID 1285;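 active = inhibition above a set limit, derived from the sample mean plus 3 SD, cut at about 45% in these data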
KLF5 inh – inhibitors of KLF5 expression; DLD-1 KLF5 promoter-luciferase reporter, luminescence; inhibition, % at 5 µM; 290,000 compounds, 0.23% hits; AID 1700;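 active = inhibition above a per-plate limit of that plate's mean compound inhibition plus 3 SD, cut at about 60% in these data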;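 note: 0% = DMSO wells and 100% = LY294002 at 200 µM; higher means less KLF5 promoter-driven luciferase light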
IEC-6 tox – IEC-6 cytotoxicity, counter-screen for KLF5 inhibitors | luminescence viability | 290,000 compounds, 0.78% hits | inhibition, % at 5 µM | AID 1825; in the data active = inhibition above about 22%;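 note: 0% = plate median of test compound wells and 100% = cytotoxic reference compound wells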
aSyn 5UTR inh – 5' untranslated region of α-synuclein, MLPCN primary screen. alpha-synuclein 5'UTR reporter, inhibitor activity. AID 1813. inhibition, % (tested at 7.5 µM). 300,000 compounds, 0.82% hits; in the data active = inhibition above about 60%;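 note: H4 neuroglioblastoma cells stably carrying SNCA 5'UTR luciferase fusion; 0% = DMSO wells and 100% = positive control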
Numbers without * were called inactive.

Screening C=CCSc1nc2c(cnn2-c2ccccc2)c(=O)n1N returned Ba/F3 V617F tox 1.5, BaF3 parental 0.3, KLF5 inh -149.8, IEC-6 tox -0.1 and aSyn 5UTR inh 74.2*.
COc1ccc(C(=O)c2cc([N+](=O)[O-])ccc2N2CCCC2)cc1 was read as Ba/F3 V617F tox 4.9, BaF3 parental 12.8, APP 5UTR inh 61.1*, KLF5 inh -4.6, IEC-6 tox -3.5 and aSyn 5UTR inh 6.9.
Cc1cc(C)c2nc(/N=C(\N)NC(=O)Nc3ccccc3)nc(C)c2c1 was read as Ba/F3 V617F tox 68.9*, BaF3 parental 65.6*, APP 5UTR inh -6.0, KLF5 inh -15.4, IEC-6 tox 0.1 and aSyn 5UTR inh -19.8.
Screening ClCc1ncc(-c2ccc(Cl)cc2)o1 returned Ba/F3 V617F tox -1.3, BaF3 parental 6.2, APP 5UTR inh 20.7, KLF5 inh 1.6, IEC-6 tox 0.9 and aSyn 5UTR inh -2.8.
O=C(COc1ccccc1-c1ccccc1)N/N=C/c1cccc2ccccc12 was read as Ba/F3 V617F tox 2.5, BaF3 parental 3.8, APP 5UTR inh 95.2*, KLF5 inh 5.3, IEC-6 tox 12.3 and aSyn 5UTR inh 75.3*.
Screening COC(=O)CCC(=O)N1CCCC(CO)(Cc2ccccc2F)C1 (configuration not stated) returned KLF5 inh -20.7, IEC-6 tox -2.0 and aSyn 5UTR inh 3.4.
Screening O=C(Nc1ncccn1)C12CC3CC(CC(C3)C1)C2 returned Ba/F3 V617F tox -4.7, BaF3 parental 0.9, KLF5 inh 1.4, IEC-6 tox 4.2 and aSyn 5UTR inh -10.5.
For COc1ccc(CN(C)C(=S)Nc2ccc(Cl)cc2)cc1 the results were Ba/F3 V617F tox 39.3*, BaF3 parental 36.0*, APP 5UTR inh -7.0, KLF5 inh -23.3, IEC-6 tox -1.2 and aSyn 5UTR inh -9.7.
For O=C(NCc1cccs1)C1CCN(c2ccc(S(=O)(=O)N3CCOCC3)cc2Cl)CC1 the results were Ba/F3 V617F tox 72.6*, BaF3 parental 77.8*, APP 5UTR inh 92.7*, KLF5 inh 74.3*, IEC-6 tox 76.1* and aSyn 5UTR inh 23.6.
`CCN(CC)c1c([N+](=O)[O-])c(=O)n(C)c2ccccc12` gave Ba/F3 V617F tox -3.2, BaF3 parental 3.9, APP 5UTR inh -6.6, KLF5 inh -17.3, IEC-6 tox -0.4 and aSyn 5UTR inh -6.9.
`O=C(C1CC1)N1CCC(c2nc(-c3ccc(S(=O)(=O)NCC4CCCO4)cc3)no2)CC1` (configuration not stated) gave Ba/F3 V617F tox 5.3, BaF3 parental 34.6*, APP 5UTR inh -10.1, KLF5 inh -23.7, IEC-6 tox 6.7 and aSyn 5UTR inh -24.3.
CCCCc1nnc(SCC(=O)NC2CCCCC2)n1C was read as KLF5 inh 5.3, IEC-6 tox 2.5 and aSyn 5UTR inh -13.4.
For Cc1c(S(=O)(=O)Nc2cccc3ccccc23)c(=O)n(C)c(=O)n1C the results were aSyn 5UTR inh 20.1.
Screening CC(C(=O)c1ccc(-c2ccccc2)cc1)[n+]1cccc(C(N)=O)c1 (configuration not stated) returned KLF5 inh 0.6, IEC-6 tox -1.8 and aSyn 5UTR inh 8.5.
For C=CCOc1nc(-c2ccccc2Cl)nc2ccccc12 the results were Ba/F3 V617F tox -0.7, BaF3 parental 1.6, KLF5 inh -21.1, IEC-6 tox 1.0 and aSyn 5UTR inh 72.1*.
For c1csc(CNc2ncnc3sccc23)c1 the results were Ba/F3 V617F tox 33.6*, BaF3 parental 36.3*, APP 5UTR inh 3.0, KLF5 inh -24.1, IEC-6 tox 7.7 and aSyn 5UTR inh -58.7.
For Cc1ccc2nc(NC(=O)CSCC(=O)OCC(=O)c3ccc(Br)cc3)sc2c1 the results were Ba/F3 V617F tox -1.2, BaF3 parental 6.0, APP 5UTR inh 5.7, KLF5 inh -0.2, IEC-6 tox 1.7 and aSyn 5UTR inh 82.9*.
Cn1c(=O)c2c(nc3n2CC(COc2ccccc2)O3)n(C)c1=O (configuration not stated) was read as KLF5 inh -10.3, IEC-6 tox 2.2 and aSyn 5UTR inh 1.1.
Screening Cc1ccc(Nc2nnc(C(C)(C)C)c(=O)n2N)cc1 returned Ba/F3 V617F tox -1.3, BaF3 parental 5.2, APP 5UTR inh -11.6, KLF5 inh -10.5, IEC-6 tox -8.3 and aSyn 5UTR inh 15.9.
For COc1ccc(C(=O)NN=C2CCCC2)cc1OC the results were KLF5 inh -31.7, IEC-6 tox 8.4 and aSyn 5UTR inh -17.0.
CCCCn1c(=O)[nH]c(=O)c2c1nc(CN1C(=O)c3ccccc3S1(=O)=O)n2CCC was read as Ba/F3 V617F tox 0.5, BaF3 parental 3.3, APP 5UTR inh -19.4, KLF5 inh -23.7, IEC-6 tox -6.1 and aSyn 5UTR inh -0.5.
`Cc1ccccc1NC(=O)c1cnc2ccccn2c1=O` gave Ba/F3 V617F tox 0.7, BaF3 parental 4.7, APP 5UTR inh -104.5, KLF5 inh -105.1, IEC-6 tox 6.2 and aSyn 5UTR inh 61.8*.
Screening CCn1c(CNc2ccc(F)cc2)nnc1SCCN1CCCCC1 returned Ba/F3 V617F tox -2.5, BaF3 parental 93.4*, APP 5UTR inh -7.4, KLF5 inh -17.2, IEC-6 tox -2.5 and aSyn 5UTR inh -0.1.
For COCCN(C(=O)CCC(=O)Nc1ccccn1)C(C(=O)NCCC(C)C)c1ccc(C)cc1 (configuration not stated) the results were KLF5 inh -13.8, IEC-6 tox -4.3 and aSyn 5UTR inh -0.5.
`CC12CCC(=O)N1C(C(=O)NCc1ccccc1F)CS2` (configuration not stated) gave aSyn 5UTR inh -3.9.
For COc1ccc(NC(=O)C(=O)N/N=C\c2ccc(CNC(=O)C(=O)Nc3ccc(C)c(C)c3)o2)c(OC)c1 the results were KLF5 inh -33.5, IEC-6 tox -1.2 and aSyn 5UTR inh 88.4*.
`COc1cc(/C=C2\COC/C(=C\c3cc(OC)c(OC)c(OC)c3)C2=O)cc(OC)c1OC` gave Ba/F3 V617F tox 99.0*, BaF3 parental 104.6*, KLF5 inh 2.1, IEC-6 tox 3.6 and aSyn 5UTR inh 103.4*.
For O=C(Cn1c(-c2ccccc2)c[n+]2ccsc12)c1ccc(Br)cc1 the results were Ba/F3 V617F tox 27.2*, BaF3 parental 40.5*, APP 5UTR inh 15.5, KLF5 inh -12.7, IEC-6 tox 0.5 and aSyn 5UTR inh -21.9.
For CN1CCN(C2Cc3cc(Cl)ccc3Sc3cc(F)ccc32)CC1 (configuration not stated) the results were aSyn 5UTR inh 100.8*.
`COc1ccc(/C=N/NC(=O)c2ccoc2C)cc1CN1CCN(c2ccc(F)cc2)CC1` gave KLF5 inh -33.7, IEC-6 tox 5.7 and aSyn 5UTR inh -79.5.
CCCCCCCC[n+]1c(C)n(-c2ccccc2)c2ccc(NC(C)=O)cc21 was read as Ba/F3 V617F tox 86.8*, BaF3 parental 74.5*, APP 5UTR inh -8.9, KLF5 inh 6.9, IEC-6 tox 9.3 and aSyn 5UTR inh -9.6.
Screening CC(C)(C)c1ccc(S(=O)(=O)N2CCC(NC(=O)c3ccco3)CC2)cc1 returned KLF5 inh 4.8, IEC-6 tox 6.0 and aSyn 5UTR inh -2.4.

Assay outcomes deposited in PubChem by several laboratories.
